Several values for one entry are separate records, joined by “and”; a condition that tells them apart may be missing. Equal values may be shown once. The whole screen tested about 5,500 compounds, of which about 2,000 (36%) were called active. Inconclusive results (about 18%) are left out. Cut-off read from the data, not from the text of the source: active = normalized growth mostly below about 0.91 (no sharp cut-off); inconclusive = no clear call, values can overlap the other calls; inactive = mostly above about 0.92. Some of the results follow.
Assay: chemical genetic growth profiling, strain panel (AID 1159580);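 note: tested at 20 µM; growth read once vehicle control cultures reached saturation at 30 °C; 1 = growth at the plate median or of vehicle wells; lower values mean less growth of the strain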
Details: S. cerevisiae deletion strains, growth OD

Measured: normalized growth

COc1ccc2c(c1)[C@]13CCCC[C@H]1[C@H](C2)N(C)CC3
inactive: locus YAL021C, strain ccr4, active compounds read low 0.94 | locus YAL026C, strain drs2, active compounds read low 1 | locus YAL030W, strain snc1, active compounds read low 0.971 | locus YBL061C, strain skt5, active compounds read low 0.981 | locus YBR009C, strain hhf1, active compounds read low 0.988 | locus YBR021W, strain FUR4, active compounds read low 1.01 | locus YBR023C, strain chs3, active compounds read low 0.99 | locus YBR171W, strain sec66, active compounds read low 0.933 | locus YBR229C, strain ROT2, active compounds read low 1.01 | locus YBR231C, strain swc5, active compounds read low 0.937 | locus YBR279W, strain paf1, active compounds read low 0.998 | locus YCL011C, strain gbp2, active compounds read low 0.991 | locus YCL016C, strain dcc1, active compounds read low 1.03 | locus YCL029C, strain bik1, active compounds read low 0.988 | locus YCL061C, strain MRC1, active compounds read low 0.968 | locus YCL069W, strain vba3, active compounds read low 0.995 | locus YCR088W, strain abp1, active compounds read low 0.952 | locus YDL005C, strain med2, active compounds read low 0.97 | locus YDL035C, strain GPR1, active compounds read low 1.04 | locus YDL040C, strain nat1, active compounds read low 0.962 | locus YDL074C, strain BRE1, active compounds read low 0.993 | locus YDL101C, strain DUN1, active compounds read low 1 | locus YDL134C, strain PPH21, active compounds read low 1.03 | locus YDL185W, strain tfp1, active compounds read low 0.989 | locus YDL192W, strain arf1, active compounds read low 0.995 | locus YDR001C, strain nth1, active compounds read low 0.951 | locus YDR069C, strain doa4, active compounds read low 0.943 | locus YDR101C, strain arx1, active compounds read low 0.999 | locus YDR137W, strain rgp1, active compounds read low 0.999 | locus YDR150W, strain NUM1, active compounds read low 1.01 | locus YDR159W, strain sac3, active compounds read low 0.955 | locus YDR162C, strain NBP2, active compounds read low 1.01 | locus YDR195W, strain ref2 0.926 | locus YDR297W, strain sur2, active compounds read low 0.98 | locus YDR318W, strain mcm21, active compounds read low 0.988 | locus YDR334W, strain swr1, active compounds read low 0.909 | locus YDR335W, strain msn5, active compounds read low 0.949 | locus YDR388W, active compounds read low 0.993 | locus YDR392W, strain spt3, active compounds read low 1.03 | locus YDR502C, strain sam2, active compounds read low 0.992 | locus YEL003W, strain gim4, active compounds read low 0.966 | locus YEL037C, strain rad23, active compounds read low 0.975 | locus YEL061C, strain CIN8 (second series), active compounds read low 0.96 | locus YEL061C, strain CIN8, active compounds read low 1.01 | locus YER015W, strain faa2, active compounds read low 0.961 | locus YER016W, strain bim1, active compounds read low 1 | locus YER110C, active compounds read low 0.996 | locus YER111C, strain swi4, active compounds read low 0.978 | locus YER155C, strain BEM2 (second series), active compounds read low 0.886 | locus YER155C, strain BEM2, active compounds read low 1 | locus YER167W, strain BCK2, active compounds read low 1.01 | locus YFR010W, strain ubp6, active compounds read low 0.95 | locus YGL078C, strain dbp3, active compounds read low 0.993 | locus YGL086W, strain mad1, active compounds read low 0.993 | locus YGL167C, strain pmr1, active compounds read low 0.946 | locus YGL173C, strain kem1, active compounds read low 1 | locus YGL227W, strain vid30, active compounds read low 0.965 | locus YGL240W, strain doc1, active compounds read low 0.948 | locus YGL248W, strain PDE1, active compounds read low 0.995 | locus YGL253W, strain hxk2, active compounds read low 0.998 | locus YGR078C, strain PAC10, active compounds read low 0.996 | locus YGR135W, strain pre9, active compounds read low 0.964 | locus YGR229C, strain SMI1, active compounds read low 1.02 | locus YGR252W, strain gcn5, active compounds read low 0.973 | locus YHR013C, strain ard1, active compounds read low 0.991 | locus YHR027C, strain rpn1, active compounds read low 0.985 | locus YHR030C, strain SLT2, active compounds read low 1.01 and 1.03 | locus YHR079C, strain IRE1 (second series), active compounds read low 0.984 | locus YHR079C, strain IRE1, active compounds read low 1.03 | locus YHR094C, strain hxt1, active compounds read low 0.987 | locus YHR129C, strain ARP1, active compounds read low 1.01 | locus YHR142W, strain chs7, active compounds read low 0.987 | locus YHR200W, strain rpn10, active compounds read low 0.996 | locus YIL066C, strain RNR3, active compounds read low 1.01 | locus YIL073C, strain SPO22, active compounds read low 0.976 | locus YIL125W, strain kgd1, active compounds read low 0.987 | locus YIR030C, strain dcg1, active compounds read low 0.999 | locus YJL092W, strain hpr5, active compounds read low 0.962 | locus YJL095W, strain BCK1 (second series), active compounds read low 0.978 | locus YJL095W, strain BCK1, active compounds read low 0.966 and 1.04 | locus YJL115W, strain asf1, active compounds read low 0.95 | locus YJL129C, strain trk1, active compounds read low 0.932 | locus YJL134W, strain LCB3, active compounds read low 0.999 | locus YJL154C, strain vps35, active compounds read low 0.954 | locus YJL164C, strain tpk1, active compounds read low 1.02 | locus YJL166W, strain qcr8, active compounds read low 0.929 | locus YJL168C, strain set2, active compounds read low 0.99 | locus YJL187C, strain SWE1 (second series), active compounds read low 0.994 | locus YJR043C, strain POL32, active compounds read low 1.04 | locus YJR066W, strain TOR1, active compounds read low 0.984 | locus YJR075W, strain HOC1, active compounds read low 0.983 | locus YKL009W, strain mrt4, active compounds read low 0.99 | locus YKL068W, active compounds read low 0.993 | locus YKL085W, strain MDH1 (second series), active compounds read low 0.984 | locus YKL085W, strain MDH1, active compounds read low 0.984 | locus YKL160W, strain elf1, active compounds read low 0.97 | locus YKR001C, strain vps1, active compounds read low 0.997 | locus YKR026C, strain gcn3, active compounds read low 0.966 | locus YKR091W, strain srl3, active compounds read low 0.966 | locus YLL001W, strain dnm1, active compounds read low 0.926 | locus YLL026W, active compounds read low 0.986 | locus YLL041C, strain sdh2, active compounds read low 0.97 | locus YLR027C, strain aat2, active compounds read low 0.966 | locus YLR039C, strain RIC1, active compounds read low 1.1 | locus YLR058C, strain SHM2, active compounds read low 0.996 | locus YLR102C, strain apc9, active compounds read low 0.976 | locus YLR113W, strain HOG1, active compounds read low 1.05 | locus YLR221C, strain rsa3, active compounds read low 1.01 | locus YLR258W, strain gsy2, active compounds read low 0.997 | locus YLR262C, strain YPT6 (second series), active compounds read low 0.954 | locus YLR262C, strain YPT6, active compounds read low 1.08 | locus YLR268W, strain sec22, active compounds read low 0.988 | locus YLR320W, strain mms22, active compounds read low 1 | locus YLR330W, strain CHS5, active compounds read low 1.01 | locus YLR342W, strain FKS1 (second series), active compounds read low 0.997 | locus YLR342W, strain FKS1, active compounds read low 0.946 | locus YLR357W, strain rsc2, active compounds read low 0.958 | locus YLR370C, strain arc18, active compounds read low 0.989 | locus YLR371W, strain rom2, active compounds read low 0.993 | locus YLR384C, strain iki3, active compounds read low 0.956 | locus YLR418C, strain cdc73, active compounds read low 0.957 | locus YML016C, strain PPZ1, active compounds read low 1.01 | locus YML032C, strain rad52, active compounds read low 0.997 | locus YML120C, strain ndi1, active compounds read low 0.973 | locus YML124C, strain tub3, active compounds read low 0.997 | locus YMR058W, strain fet3, active compounds read low 0.974 | locus YMR078C, strain ctf18, active compounds read low 0.982 | locus YMR125W, strain sto1, active compounds read low 0.917 | locus YMR129W, active compounds read low 0.985 | locus YMR205C, strain PFK2, active compounds read low 0.953 | locus YMR223W, strain ubp8, active compounds read low 0.965 | locus YMR231W, strain pep5, active compounds read low 0.965 | locus YMR307W, strain GAS1, active compounds read low 1.09 | locus YNL067W, strain RPL9B, active compounds read low 0.99 | locus YNL071W, strain lat1, active compounds read low 0.982 | locus YNL153C, strain GIM3, active compounds read low 0.981 | locus YNL183C, strain NPR1, active compounds read low 0.997 | locus YNL209W, strain ssb2, active compounds read low 0.99 | locus YNL233W, strain BNI4, active compounds read low 0.982 | locus YNL248C, strain rpa49, active compounds read low 0.987 | locus YNL250W, strain rad50, active compounds read low 1.01 | locus YNL271C, strain bni1, active compounds read low 0.994 | locus YNL298W, strain CLA4, active compounds read low 0.991 | locus YNL307C, strain MCK1, active compounds read low 0.979 | locus YNL322C, strain KRE1 (second series), active compounds read low 0.93 | locus YNR049C, strain mso1, active compounds read low 0.976 | locus YNR052C, strain pop2, active compounds read low 0.992 | locus YOL012C, strain htz1 0.734 | locus YOL147C, strain pex11, active compounds read low 0.989 | locus YOR001W, strain rrp6, active compounds read low 0.953 | locus YOR061W, strain CKA2, active compounds read low 1.02 | locus YOR069W, strain VPS5, active compounds read low 1.01 | locus YOR070C, strain gyp1, active compounds read low 0.987 | locus YOR080W, strain dia2, active compounds read low 0.945 | locus YOR083W, strain WHI5, active compounds read low 0.947 | locus YOR106W, strain vam3, active compounds read low 0.939 | locus YOR136W, strain idh2, active compounds read low 0.99 | locus YOR144C, strain elg1, active compounds read low 0.99 | locus YOR184W, strain ser1, active compounds read low 0.99 | locus YOR231W, strain MKK1, active compounds read low 1.04 | locus YOR265W, strain rbl2, active compounds read low 0.967 | locus YOR270C, strain vph1, active compounds read low 0.966 | locus YOR290C, strain snf2, active compounds read low 1.01 | locus YOR316C, strain cot1, active compounds read low 0.991 | locus YPL051W, strain arl3, active compounds read low 0.985 | locus YPL078C, strain atp4, active compounds read low 0.933 | locus YPL106C, strain sse1, active compounds read low 0.944 | locus YPL240C, strain hsp82, active compounds read low 0.967 | locus YPL256C, strain CLN2, active compounds read low 1.03 | locus YPR119W, strain clb2, active compounds read low 0.981 | locus YPR141C, strain kar3, active compounds read low 0.98 | locus YPR163C, strain tif3, active compounds read low 1 | locus YPR167C, strain met16, active compounds read low 0.987 | strain wtn01, active compounds read low 0.986
